Screens: PubChem, several laboratories
GIRK2 activator – activators of NPY4-receptor-primed GIRK2 channels, summary, cell-based, HEK293, thallium flux | G protein-activated inward rectifier potassium channel 2 (Homo sapiens), P48051 | HEK293 GIRK2/NPY4 cells, thallium flux fluorescence | activation (% efficacy), % for hits at 37.5 µM | 34,000 tested, under 10 active;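 active = primary screen hit, no activity in plain HEK293 cells, and in GIRK2-only cells above 5% efficacy rising with concentration; inactive = the rest, including fluorescent compounds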;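 note: efficacy is normalized control-subtracted fluorescence 15 s after thallium addition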
AMPAR-TARP mod – modulators of GluA2-stargazin AMPA receptor complexes, primary screen, cell-based, membrane potential dye; Voltage-dependent calcium channel gamma-2 subunit (Mus musculus) + Glutamate receptor 2 …; HEK293 GluA2+stargazin, membrane potential dye (FDSS), glutamate EC50; hits were called plate by plate, in both directions; calls only at 30 µM; 40,000 compounds, 3.5% hits; AID 1259245, 2017;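 active = any of four per-well response measures lying three or more SD from its plate-wide compound average, in either direction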
Target sequence (O88602 whole entry, looked up): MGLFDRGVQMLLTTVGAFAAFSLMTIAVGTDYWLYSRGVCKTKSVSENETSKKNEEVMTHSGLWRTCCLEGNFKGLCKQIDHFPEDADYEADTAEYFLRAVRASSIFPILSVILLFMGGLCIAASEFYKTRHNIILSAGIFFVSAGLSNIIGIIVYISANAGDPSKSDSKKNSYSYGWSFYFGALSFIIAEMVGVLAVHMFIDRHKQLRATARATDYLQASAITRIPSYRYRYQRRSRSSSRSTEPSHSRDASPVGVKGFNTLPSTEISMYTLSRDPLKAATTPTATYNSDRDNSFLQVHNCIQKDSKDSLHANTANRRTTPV
Target sequence (P19491 whole entry, looked up): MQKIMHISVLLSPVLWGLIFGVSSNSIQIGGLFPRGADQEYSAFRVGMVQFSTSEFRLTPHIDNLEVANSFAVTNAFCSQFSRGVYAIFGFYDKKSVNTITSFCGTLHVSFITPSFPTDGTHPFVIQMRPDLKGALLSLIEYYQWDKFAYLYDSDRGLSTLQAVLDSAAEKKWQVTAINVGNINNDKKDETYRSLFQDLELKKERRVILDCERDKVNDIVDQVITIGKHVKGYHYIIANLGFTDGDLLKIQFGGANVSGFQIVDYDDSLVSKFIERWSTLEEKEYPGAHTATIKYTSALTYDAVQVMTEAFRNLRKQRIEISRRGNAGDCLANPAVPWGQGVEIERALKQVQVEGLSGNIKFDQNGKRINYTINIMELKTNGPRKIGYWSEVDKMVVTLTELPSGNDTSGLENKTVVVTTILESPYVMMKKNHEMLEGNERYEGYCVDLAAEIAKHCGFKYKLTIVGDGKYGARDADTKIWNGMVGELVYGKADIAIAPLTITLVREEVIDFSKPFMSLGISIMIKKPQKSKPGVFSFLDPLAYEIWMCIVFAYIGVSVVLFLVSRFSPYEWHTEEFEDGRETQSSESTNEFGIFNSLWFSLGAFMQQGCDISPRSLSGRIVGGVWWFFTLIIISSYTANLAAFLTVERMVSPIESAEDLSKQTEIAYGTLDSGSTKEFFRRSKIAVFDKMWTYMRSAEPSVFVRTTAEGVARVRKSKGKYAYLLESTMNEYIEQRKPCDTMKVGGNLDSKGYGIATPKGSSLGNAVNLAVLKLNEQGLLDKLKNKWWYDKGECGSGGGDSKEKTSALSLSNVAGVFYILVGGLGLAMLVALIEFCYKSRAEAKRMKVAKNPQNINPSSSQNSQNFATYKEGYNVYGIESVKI
Starred values were filed as active, the others as inactive; i = inactive; . = not tested or not shown; + = active, no number; ! = not active in a repeat. Many of the other results were omitted from the sample, so hits are more common in it than they were.

SMILES	GIRK2 activator	AMPAR-TARP mod
C=CCN1CC(c2nc3ccccc3n2C(C)c2ccccc2)CC1=O (stereo not given)	.	+
CCn1nc(C)cc1C(=O)Nc1nnc(-c2ccc(C)cc2C)o1	i	i
CC(=O)N1CCN(c2oc(-c3ccccc3)nc2S(=O)(=O)c2ccccc2)CC1	i	i
COc1cc(C(C)=O)ccc1OCC(=O)N1CCN(c2ccc3nncn3n2)CC1	i	+
Cc1nc2ccc(NC(=O)c3cccc(S(=O)(=O)C(C)C)c3)cc2s1	i	i
CC(C)OC(=O)C1(C(=O)OC(C)C)CC(CO)(CO)C1	.	i
CCOc1ccc(Cc2nnc(Nc3cc(C)ccc3OC)[nH]c2=O)cc1	i	i
CCc1ccc(-c2cc3c(=O)n(Cc4nc(-c5ccccc5C)no4)ccn3n2)cc1	i	i
O=C(NC(c1ccccc1)c1ccccc1)c1ccc(S(=O)(=O)NCc2ccco2)o1	i	+
O=S(=O)(NCC(O)(c1ccccc1)C(F)(F)F)c1ccc(F)c(Cl)c1 (stereo not given)	i	i
COc1cc(/C=C/C(=O)N2CCC(C)CC2)ccc1OCc1ccccc1	i	+!
CCCN(CCC)C(=O)Cn1c(C2CC(=O)N(Cc3ccc(F)cc3)C2)nc2ccccc21 (stereo not given)	i	i
COc1ccc(OC)c2sc(N(CCN3CCOCC3)C(=O)CCc3ccccc3)nc12	.	i
COCC(C)(O)CNC(=O)c1ccccc1C(F)(F)F (stereo not given)	i	i
O=C(/C=C/c1ccco1)NCC1CCN(Cc2ccsc2)CC1	i	.
COc1cccc(N2CC(c3nc4ccccc4n3Cc3ccccc3)CC2=O)c1 (stereo not given)	.	i
Cc1ccc(C)c(Cn2nc(-c3ccc(Cl)cc3)ccc2=O)c1	i	i
CCOc1ccc(-n2nnnc2SC(C)C(=O)Nc2cccc(OC)c2)cc1 (stereo not given)	.	+
CCOc1cc(/C=C2\SC(=S)N(c3ccccc3Br)C2=O)ccc1O	.	i
O=C(NCc1ccc2c(c1)OCO2)C(=O)Nc1c2c(nn1-c1ccc(Cl)cc1)CSC2	i	i
CCC(=O)Nc1sc(SCC(N)=O)nc1-c1ccccc1	i	i
CCCCN1CC(c2nc3ccccc3n2CCCOc2ccc(C)cc2)CC1=O (stereo not given)	.	i
COc1cccc2cc(C(=O)OCCN3CCOCC3)c(=O)oc12	i	i
CCc1ccc(S(=O)(=O)NCCCn2nc(-c3ccc(OC)cc3)ccc2=O)s1	i	+
O=C(CSc1ccc(NC(=O)c2ccco2)nn1)NCc1ccccc1Cl	i	+
SMILES	GIRK2 activator	AMPAR-TARP mod
COc1ccc(OC)c(NC(=O)c2nn(-c3ccc(F)cc3)cc2OCc2ccccc2)c1	i	i
CC(C)C(=O)Nc1ccc(S(=O)(=O)Nc2ccc3c(c2)N(C(=O)C2CC2)CC3)cc1	i	i
O=S(=O)(NCC(O)c1ccsc1)c1ccc(F)c(Cl)c1 (stereo not given)	i	i
Cc1ccc2c(CC(=O)NCC(C)C)cc(=O)oc2c1	i	i
Cn1c(=O)c2c(nc(CN3CCN(c4ccc(F)cc4)CC3)n2CC(=O)C(C)(C)C)n(C)c1=O	i	i
CCCNC(=O)CCCCn1c(=O)c2ccccc2n(CC(=O)N2CCOc3ccc(C)cc32)c1=O	i	i
CN(C)C(CNS(=O)(=O)Cc1ccccc1Cl)c1ccco1 (stereo not given)	i	i
CC(=O)OC(COc1ccc(N(C)C(C)=O)cc1)Cn1c2ccccc2c2ccccc21 (stereo not given)	i	+
CCCc1nnsc1C(=O)N1CCN(Cc2nc(-c3ccc(F)cc3)cs2)CC1	i	+
O=C(c1ccc([N+](=O)[O-])cc1)N(Cc1ccncc1)c1nc2ccc(F)cc2s1	i	+
O=S(=O)(NCC(O)(c1ccco1)C1CC1)c1ccc(F)c(Cl)c1 (stereo not given)	i	+
O=C(Cn1cnc(-c2cccs2)cc1=O)NCC(F)(F)F	i	+
O=C(NCC(c1cccs1)N1CCOCC1)C(=O)Nc1ccccc1[N+](=O)[O-] (stereo not given)	.	i
Cc1cc(C)n(CC(=O)Nc2ccccc2F)c(=O)c1-c1nc(-c2ccc(Cl)cc2)no1	i	i
O=c1ccc(-c2cccs2)nn1CCCNS(=O)(=O)c1ccc(Cl)c(Cl)c1	i	i
Cc1nn(-c2nc3ccccc3[nH]2)c(=O)c2ccccc12	.	+
O=C(c1ccc(S(=O)(=O)N2CCOCC2)cc1)N(C(=O)N1CCCCC1)c1ccc(Cl)cc1	.	i
Cc1ccc(C(=O)N2CCN(c3nc(C)cc(N4CCCCC4)n3)CC2)cc1	.	i
COc1cc(OC)cc(-c2nnc(NC(=O)Cc3cccc4ccccc34)o2)c1	.	i
Cc1cc(=O)[nH]c(-n2nc(C)c(CCC(=O)NCc3ccccc3Cl)c2C)n1	i	i
COc1cn(CC(=O)NCc2ccccc2)c(CSc2ccc(Cl)cc2)cc1=O	i	i
